Test results as given in PubChem BioAssay (Tox21).
A number with no mark means an inactive call. Active and inactive are the calls of the source. The call rests on the fitted dose curve.

Molecular target: Estrogen receptor (Homo sapiens) (UniProt P03372)
Experiment: qHTS assay to identify small molecule agonists of the estrogen receptor alpha (ER-alpha) signaling pathway in the presence of an antagonist (AID 1259383); further: nearly all actives have a fitted effect of over 15% in size; on activation: top concentration of the series differs between compounds
Conditions: VM7Luc4E2 cells, ERE-luciferase, +ICI-182,780, 22 h; series mostly up to 92.4 µM; activation: at the top concentration
Description: National Center for Advancing Translational Sciences [NCATS] NIH Chemical Genomics Center [NCGC] U.S. Environmental Protection Agency [EPA] National Institutes of Environmental Health Sciences [NIEHS] National Toxicology Program [NTP] Assay overview: Estrogen receptor (ER), a member of nuclear hormone receptor plays an important role in development, metabolic homeostasis and reproduction. Two subtypes of ER, ER-alpha and ER-beta, have similar expression patterns with some uniqueness in both types. Endocrine disrupting chemicals (EDCs) and their interactions with steroid hormone receptors like ER causes disruption of normal endocrine function. Therefore, it is important to understand the effect of environmental chemicals in ER signaling pathway. For identifying ER agonists, VM7Luc4E2 cell line has been used in the current assay. VM7Luc4E2 cell line (provided by Denison MS, University of California) endogenously expresses full-length ER-alpha and is stably transfected with a plasmid containing four estrogen responsive elements (ERE) upstream of a luciferase reporter gene. This current screening for measuring luciferase reporter gene activity using VM7Luc4E2 cells against Tox21 10K library collection is a confirmation study on agonist mode screening in presence of ER-antagonist (ICI-182,780) at 10.0nM final concentration.
Assay Protocol Summary: VM7Luc4E2 cells were cultured in phenol red free assay medium containing 10% charcoal stripped FBS for 5 days prior to the assay. The cells were dispensed at 4,000 cells in 4uL of assay medium per well into white wall/solid-bottom 1536-well plates (Corning Life Sciences, Corning, NY) using a Multidrop Combi (Thermo Fisher Scientific Inc., Waltham, MA) dispenser. After the assay plates were incubated at 37C and 5% CO2 for 24hr, 1uL of 10.0nM (final concentration) ICI-182,780 or assay buffer was added using two separate tips of Flying Reagent Dispenser (FRD, Aurora Discovery, San Diego, CA). Then 23nL of compounds dissolved in DMSO at 15 concentrations and positive controls or DMSO only was transferred to the assay plates by a Pintool station (Wako, San Diego, CA). The assay plates were incubated at 37C and 5% CO2 for 22hr. For luciferase read, 4uL/well ONE-Glo reagent (Promega Corporation, Madison, WI) was added to each well using FRD and after 30min incubation at room temperature, luminescence signal was measured on ViewLux plate reader (PerkinElmer, Shelton, CT).
On the % scale 0 is the no-effect control and ±100 the full control effect; potency means the concentration at half of the fitted maximal effect.

Chain of Estrogen receptor (Homo sapiens) (P03372 whole entry, looked up): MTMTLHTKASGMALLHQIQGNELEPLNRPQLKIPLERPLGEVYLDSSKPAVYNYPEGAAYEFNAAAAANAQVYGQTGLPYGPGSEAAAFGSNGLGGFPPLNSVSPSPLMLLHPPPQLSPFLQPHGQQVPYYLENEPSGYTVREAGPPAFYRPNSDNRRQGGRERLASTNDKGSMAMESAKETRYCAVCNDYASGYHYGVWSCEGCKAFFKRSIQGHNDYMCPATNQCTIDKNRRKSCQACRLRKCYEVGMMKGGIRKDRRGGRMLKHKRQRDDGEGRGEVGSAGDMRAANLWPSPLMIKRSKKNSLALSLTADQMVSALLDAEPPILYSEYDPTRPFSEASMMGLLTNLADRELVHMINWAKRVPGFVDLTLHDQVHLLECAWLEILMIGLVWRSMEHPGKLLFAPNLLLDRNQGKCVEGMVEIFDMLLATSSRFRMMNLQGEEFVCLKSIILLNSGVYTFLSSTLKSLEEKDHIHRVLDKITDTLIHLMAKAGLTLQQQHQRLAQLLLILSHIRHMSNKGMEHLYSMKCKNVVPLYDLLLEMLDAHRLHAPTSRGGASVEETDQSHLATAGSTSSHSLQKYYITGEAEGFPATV

SMILES	activation	Potency
CC1=CCC2C(C1)C2(C)C (stereo not given)	0.38%	
CC(C)=CCC/C(C)=C/C(=O)O	1.41%	
CCC(=O)Nc1cccc(N)c1	-0.406%	
CC(C)COC(=O)C(C)C	2.21%	
CC(C)(O)C(=O)c1ccc(OCCO)cc1	0.976%	
Nc1ccc2cc(S(=O)(=O)O)ccc2c1	-0.0862%	
CC(C)[C@H](N)C(=O)OCCOCn1cnc2c(=O)[nH]c(N)nc21	-0.198% [at 42.5 µM]	
CCCCCCC(CCCCCCCCCCC(=O)OCC(COC(C)=O)OC(C)=O)OC(C)=O (stereo not given)	-0.365% [at 42.5 µM]	
O=C(O)c1cccc(C(=O)O)n1	0.301%	
CCc1cc(S(=O)(=O)O)c2cc(C(C)C)cccc1-2	0.814% [at 42.5 µM]	
COC(=O)CCCCCCCCC(=O)OC	0.225%	
NS(=O)(=O)c1cc2c(cc1Cl)NC(CSCc1ccccc1)=NS2(=O)=O	-0.271% [at 42.5 µM]	
C(=C(c1ccccc1)c1ccccc1)c1ccccc1		17.2 µM (active)
C=CCOCC(O)CS(=O)(=O)O (stereo not given)	-2.78%	
Oc1ccc2c(c1)OC[C@@H](N1CCC(O)(c3ccc(F)cc3)CC1)[C@H]2O		0.668 µM (active)
COCCOC(=O)CC#N	0.676%	
COC(=O)c1ccc(C(=O)OC)c(C(=O)OC)c1	-1.77%	
CCCc1ccc(N)cc1	4.29%	
CC(C)c1ccc2oc3nc(N)c(C(=O)O)cc3c(=O)c2c1	6.09% [at 42.5 µM]	
NCCN1CCNC1=O	0.176%	

SMILES	activation	Potency
CC/C=C\C#N	0.404%	
COc1cc(O)cc(O)c1	0.0295% [at 42.5 µM]	
O=S(=O)(c1cccc2cnccc12)N1CCCNCC1	1.6% [at 42.5 µM]	
O=C(O)C1CCC1	-0.281% [at 42.5 µM]	
CCCCC1CCCCC(=O)O1 (stereo not given)	-1.8%	
Oc1cc(O)c2c(c1)O[C@H](c1ccc(O)c(O)c1)[C@H](O)C2	-0.851% [at 42.5 µM]	
c1ccc2cnncc2c1	-1.02%	
CN(C)C(=O)Nc1ccccc1	0.492%	
CCCCNc1ccccc1	-1.64%	
O=Cc1ccccc1[N+](=O)[O-]	3.12%	
O=[N+]([O-])c1ccc(CCO)cc1	-0.166%	
O=C(O)Cc1cc(I)c(Oc2cc(I)c(O)c(I)c2)c(I)c1	-3.43% [at 42.5 µM]	
CCCCCCCCN(C)CCCCCCCC	1.43%	
C=CCn1c(=O)n([C@@H]2O[C@H](CO)[C@@H](O)[C@H]2O)c2nc(N)[nH]c(=O)c21	-0.216% [at 42.5 µM]	
[O-][N+](=Nc1ccccc1)c1ccccc1	12.6%	
COCc1ccc(COC)cc1	0.0788%	
CC(C)CCOC(=O)CC(C)C	0.118%	
OCc1ccccn1	0.822% [at 42.5 µM]	
CCCCCCCCCCCCCCCCCC(=O)OCCCCCCCCCCCCCC(C)C	-0.0377%	
CCN(CC)C(=O)c1ccc(O)c(OC)c1	0.74% [at 42.5 µM]	
